Common to all, as to experiment: DAPPL (digital affinity profiling via proximity ligation, sequencing); 10 mM Tris-HCl pH 7.5, 50 mM NaCl, 1 mM DTT, 4% glycerol, room temperature, 30 min; GST-TFs on glutathione beads, 16-mer random dsDNA library, 0.1% formaldehyde crosslink after washing; high values mean tight binding
Conditions in all cases: protein: recombinant; tags: N-terminal GST; dsDNA, one strand shown

One assay has as its target T1, FLI1 (Homo sapiens, UniProt Q01543 1-452).
T1 sequence: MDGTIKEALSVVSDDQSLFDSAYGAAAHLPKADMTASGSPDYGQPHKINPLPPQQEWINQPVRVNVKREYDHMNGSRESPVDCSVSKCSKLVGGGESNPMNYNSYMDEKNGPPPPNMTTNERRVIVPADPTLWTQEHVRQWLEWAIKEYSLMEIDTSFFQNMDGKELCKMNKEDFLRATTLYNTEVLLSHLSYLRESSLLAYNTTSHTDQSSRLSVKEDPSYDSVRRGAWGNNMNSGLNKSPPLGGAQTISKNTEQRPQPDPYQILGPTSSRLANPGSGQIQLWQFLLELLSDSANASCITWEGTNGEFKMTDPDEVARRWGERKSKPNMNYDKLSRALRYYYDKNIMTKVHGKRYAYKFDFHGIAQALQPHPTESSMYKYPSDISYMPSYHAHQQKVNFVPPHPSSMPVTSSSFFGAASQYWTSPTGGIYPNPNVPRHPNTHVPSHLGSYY
A digest of the protocol: (§1)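 The binding signal reported is, for every hexamer, its read frequency for a factor over its read frequency for the tag-only sample. Reads came from pools of yeast-expressed, GST-fused human transcription factors on glutathione beads, barcoded with DNA and mixed with that sample, which were incubated with 200 nmole of a random double-stranded 16-mer DNA library in Tris/NaCl/DTT/glycerol buffer at room temperature for 30 min. After washing, the pools were crosslinked with 0.1% formaldehyde, proximity-ligated with BsaI/T4 ligase for 1 h at 37 °C, PCR-amplified and sequenced on an Illumina NextSeq500.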

The target in another assay is T2, ELK1 (Homo sapiens, UniProt P19419 1-428).
T2 sequence: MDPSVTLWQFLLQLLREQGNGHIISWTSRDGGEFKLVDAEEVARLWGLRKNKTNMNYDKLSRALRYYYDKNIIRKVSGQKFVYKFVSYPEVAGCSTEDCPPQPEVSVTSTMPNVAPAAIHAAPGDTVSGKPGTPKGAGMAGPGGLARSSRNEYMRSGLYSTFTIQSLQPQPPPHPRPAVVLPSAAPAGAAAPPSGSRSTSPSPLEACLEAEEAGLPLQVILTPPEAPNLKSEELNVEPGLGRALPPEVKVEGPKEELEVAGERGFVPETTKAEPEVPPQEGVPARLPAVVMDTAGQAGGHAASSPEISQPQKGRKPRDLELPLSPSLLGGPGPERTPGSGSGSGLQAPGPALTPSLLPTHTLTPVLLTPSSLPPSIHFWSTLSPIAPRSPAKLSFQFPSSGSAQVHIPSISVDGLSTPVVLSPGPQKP
The procedure, abridged:
as §1

The next assay deals with T3, GABPA (Homo sapiens, UniProt Q06546 1-454).
T3 sequence: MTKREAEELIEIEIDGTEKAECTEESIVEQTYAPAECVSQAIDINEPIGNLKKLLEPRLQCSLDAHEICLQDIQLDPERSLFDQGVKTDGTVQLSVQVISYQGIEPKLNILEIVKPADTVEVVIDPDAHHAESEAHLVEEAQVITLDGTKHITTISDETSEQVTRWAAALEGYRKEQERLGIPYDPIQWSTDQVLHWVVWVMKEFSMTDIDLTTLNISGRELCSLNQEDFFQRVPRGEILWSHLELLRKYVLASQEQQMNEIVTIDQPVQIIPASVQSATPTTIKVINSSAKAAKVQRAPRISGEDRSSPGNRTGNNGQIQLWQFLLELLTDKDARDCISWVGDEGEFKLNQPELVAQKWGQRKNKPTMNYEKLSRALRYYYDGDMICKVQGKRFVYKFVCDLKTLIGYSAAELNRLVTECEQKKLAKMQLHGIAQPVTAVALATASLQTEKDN
A digest of the protocol: as §1

In a further assay the target is T4, ERG (Homo sapiens, UniProt P11308 1-479).
T4 sequence: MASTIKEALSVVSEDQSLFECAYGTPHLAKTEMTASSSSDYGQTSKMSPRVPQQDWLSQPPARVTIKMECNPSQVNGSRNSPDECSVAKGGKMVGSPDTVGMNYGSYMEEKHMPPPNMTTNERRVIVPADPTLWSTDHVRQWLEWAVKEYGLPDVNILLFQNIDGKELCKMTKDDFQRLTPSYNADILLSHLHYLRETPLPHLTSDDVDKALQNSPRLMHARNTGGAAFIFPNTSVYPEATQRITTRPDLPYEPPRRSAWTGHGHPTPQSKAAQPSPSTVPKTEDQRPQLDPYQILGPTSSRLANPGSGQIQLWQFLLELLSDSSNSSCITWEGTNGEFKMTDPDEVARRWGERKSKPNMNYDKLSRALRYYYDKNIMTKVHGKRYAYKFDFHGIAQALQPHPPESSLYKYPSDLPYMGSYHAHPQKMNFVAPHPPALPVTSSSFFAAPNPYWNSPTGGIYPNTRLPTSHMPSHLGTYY
The procedure, abridged:
as §1

The target of a further assay is ELF1 (Homo sapiens, UniProt P32519 1-619). A digest of the protocol: as §1
ELF1, sequence (P32519 whole entry): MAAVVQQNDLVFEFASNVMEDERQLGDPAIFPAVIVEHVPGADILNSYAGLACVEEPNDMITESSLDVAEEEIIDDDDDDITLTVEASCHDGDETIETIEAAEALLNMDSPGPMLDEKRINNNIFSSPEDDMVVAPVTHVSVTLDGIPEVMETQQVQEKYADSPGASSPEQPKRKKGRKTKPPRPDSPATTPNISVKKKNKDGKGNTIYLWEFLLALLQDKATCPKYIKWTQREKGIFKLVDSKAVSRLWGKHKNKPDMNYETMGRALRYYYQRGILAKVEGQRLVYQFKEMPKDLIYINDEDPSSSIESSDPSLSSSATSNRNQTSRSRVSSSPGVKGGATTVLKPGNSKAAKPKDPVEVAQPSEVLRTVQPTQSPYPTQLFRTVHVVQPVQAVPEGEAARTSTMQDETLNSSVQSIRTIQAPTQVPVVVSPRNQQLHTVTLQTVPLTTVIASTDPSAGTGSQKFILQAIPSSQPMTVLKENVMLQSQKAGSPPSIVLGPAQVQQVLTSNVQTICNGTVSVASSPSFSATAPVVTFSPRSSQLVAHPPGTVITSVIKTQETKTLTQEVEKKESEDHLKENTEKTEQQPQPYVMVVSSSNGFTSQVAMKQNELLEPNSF
In another assay the target is T5, EHF (Homo sapiens, UniProt Q9NZC4 1-300).
T5 sequence: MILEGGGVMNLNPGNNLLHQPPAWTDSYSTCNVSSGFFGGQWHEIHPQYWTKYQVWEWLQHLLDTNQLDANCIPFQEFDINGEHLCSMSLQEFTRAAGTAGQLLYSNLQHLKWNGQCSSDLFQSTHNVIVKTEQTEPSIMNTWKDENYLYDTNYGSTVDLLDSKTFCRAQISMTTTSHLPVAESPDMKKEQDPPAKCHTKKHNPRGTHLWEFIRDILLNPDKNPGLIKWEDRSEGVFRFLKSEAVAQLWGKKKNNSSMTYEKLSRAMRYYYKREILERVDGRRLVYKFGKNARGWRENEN
A digest of the protocol:
as §1

Another assay concerns the target SPI1 (Homo sapiens, UniProt P17947 1-270). A digest of the protocol:
as §1

The next assay deals with SPIB (Homo sapiens, UniProt Q01892 1-262). The procedure, abridged:
as §1

A further assay has as its target T6, ELK3 (Homo sapiens, UniProt P41970 1-407).
T6 sequence: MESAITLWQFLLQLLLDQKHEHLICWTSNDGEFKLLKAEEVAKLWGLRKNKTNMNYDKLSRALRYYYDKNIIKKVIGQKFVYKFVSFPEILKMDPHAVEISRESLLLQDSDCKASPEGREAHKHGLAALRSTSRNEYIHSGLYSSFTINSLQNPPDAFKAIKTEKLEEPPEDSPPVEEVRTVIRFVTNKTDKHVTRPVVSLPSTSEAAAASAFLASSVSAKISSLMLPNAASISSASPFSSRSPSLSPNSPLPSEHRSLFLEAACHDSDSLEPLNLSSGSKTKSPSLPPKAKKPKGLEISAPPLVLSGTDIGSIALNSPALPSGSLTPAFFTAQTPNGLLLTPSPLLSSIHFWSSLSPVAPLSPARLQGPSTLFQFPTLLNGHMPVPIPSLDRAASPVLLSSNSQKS
A digest of the protocol:
as §1

Another assay addresses ETV5 (Homo sapiens, UniProt P41161 1-510). A digest of the protocol:
as §1

In a further assay the target is T7, SPIC (Homo sapiens, UniProt Q8N5J4 1-248).
T7 sequence: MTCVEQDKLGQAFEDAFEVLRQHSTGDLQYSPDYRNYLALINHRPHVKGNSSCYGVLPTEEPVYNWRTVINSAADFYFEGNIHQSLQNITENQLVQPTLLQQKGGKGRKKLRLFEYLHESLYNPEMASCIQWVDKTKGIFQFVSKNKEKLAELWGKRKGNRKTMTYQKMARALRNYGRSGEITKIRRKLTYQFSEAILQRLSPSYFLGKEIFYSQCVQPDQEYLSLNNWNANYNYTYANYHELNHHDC
The procedure, abridged:
as §1

The next assay deals with ELF4 (Homo sapiens, UniProt Q99607 1-663). The procedure, abridged: as §1
ELF4, sequence (Q99607 whole entry): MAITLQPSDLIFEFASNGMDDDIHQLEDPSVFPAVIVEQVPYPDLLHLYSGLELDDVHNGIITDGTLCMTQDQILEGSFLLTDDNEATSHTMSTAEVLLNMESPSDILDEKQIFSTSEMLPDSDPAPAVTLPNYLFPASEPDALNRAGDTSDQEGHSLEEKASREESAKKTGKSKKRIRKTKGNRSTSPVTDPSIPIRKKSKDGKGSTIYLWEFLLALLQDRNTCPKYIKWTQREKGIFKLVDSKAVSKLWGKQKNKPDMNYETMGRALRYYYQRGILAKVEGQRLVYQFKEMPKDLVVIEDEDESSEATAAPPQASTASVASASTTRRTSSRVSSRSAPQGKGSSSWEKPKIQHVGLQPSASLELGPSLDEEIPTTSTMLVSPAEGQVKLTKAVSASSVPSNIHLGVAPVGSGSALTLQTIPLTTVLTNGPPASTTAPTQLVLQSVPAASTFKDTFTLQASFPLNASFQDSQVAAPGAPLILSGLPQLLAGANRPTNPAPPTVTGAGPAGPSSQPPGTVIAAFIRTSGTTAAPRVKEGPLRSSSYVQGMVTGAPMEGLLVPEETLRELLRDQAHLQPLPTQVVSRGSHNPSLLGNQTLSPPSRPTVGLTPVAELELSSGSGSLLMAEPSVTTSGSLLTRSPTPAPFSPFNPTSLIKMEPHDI
The next assay has as its target T8, ELK4 (Homo sapiens, UniProt P28324-2 1-405).
T8 sequence: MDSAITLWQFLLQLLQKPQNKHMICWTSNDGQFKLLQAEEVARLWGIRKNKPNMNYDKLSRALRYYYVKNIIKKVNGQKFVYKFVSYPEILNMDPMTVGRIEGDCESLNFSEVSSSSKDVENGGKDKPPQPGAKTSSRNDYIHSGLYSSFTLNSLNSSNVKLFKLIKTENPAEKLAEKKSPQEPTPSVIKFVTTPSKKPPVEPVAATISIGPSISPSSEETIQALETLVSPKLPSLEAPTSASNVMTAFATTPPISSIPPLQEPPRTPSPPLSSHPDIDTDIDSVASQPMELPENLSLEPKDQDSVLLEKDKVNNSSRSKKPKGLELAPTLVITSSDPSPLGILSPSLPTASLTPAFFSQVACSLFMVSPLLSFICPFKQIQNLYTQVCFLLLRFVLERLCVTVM
The procedure, abridged: as §1

A further assay has as its target T9, ETV2 (Homo sapiens, UniProt O00321 1-342).
T9 sequence: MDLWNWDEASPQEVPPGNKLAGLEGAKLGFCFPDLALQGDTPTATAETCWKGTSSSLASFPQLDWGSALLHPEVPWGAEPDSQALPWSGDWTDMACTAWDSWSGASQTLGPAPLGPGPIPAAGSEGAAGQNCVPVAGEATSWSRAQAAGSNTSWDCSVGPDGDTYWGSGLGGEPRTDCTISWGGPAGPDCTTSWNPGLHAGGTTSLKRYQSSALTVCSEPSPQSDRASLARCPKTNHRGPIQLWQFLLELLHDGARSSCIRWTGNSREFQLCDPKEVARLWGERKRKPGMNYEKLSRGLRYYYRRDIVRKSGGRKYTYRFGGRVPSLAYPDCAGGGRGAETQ
A digest of the protocol:
as §1

Another assay concerns the target T10, ELF3 (Homo sapiens, UniProt P78545 1-371).
T10 sequence: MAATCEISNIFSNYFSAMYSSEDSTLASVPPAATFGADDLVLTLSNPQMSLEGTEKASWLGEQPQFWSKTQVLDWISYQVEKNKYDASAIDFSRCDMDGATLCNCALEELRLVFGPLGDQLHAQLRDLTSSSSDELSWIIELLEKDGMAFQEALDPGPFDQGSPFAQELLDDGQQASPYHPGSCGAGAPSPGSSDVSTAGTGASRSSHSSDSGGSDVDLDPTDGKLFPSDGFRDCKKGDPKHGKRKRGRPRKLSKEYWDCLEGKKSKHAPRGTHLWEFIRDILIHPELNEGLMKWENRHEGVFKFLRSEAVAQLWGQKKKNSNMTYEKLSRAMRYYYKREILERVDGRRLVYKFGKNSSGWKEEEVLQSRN
A digest of the protocol:
as §1

The target in another assay is ETV1 (Homo sapiens, UniProt P50549 1-477). The procedure, abridged:
as §1

A further assay concerns the target T11, FEV (Homo sapiens, UniProt Q99581 1-238).
T11 sequence: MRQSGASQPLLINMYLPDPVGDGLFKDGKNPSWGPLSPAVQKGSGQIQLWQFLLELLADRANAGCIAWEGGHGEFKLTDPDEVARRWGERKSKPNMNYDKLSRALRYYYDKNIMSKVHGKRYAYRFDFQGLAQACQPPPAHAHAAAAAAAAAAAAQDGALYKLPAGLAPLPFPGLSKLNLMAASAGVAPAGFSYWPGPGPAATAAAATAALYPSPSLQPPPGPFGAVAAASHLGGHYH
The procedure, abridged:
as §1

SPIB, sequence (Q01892 whole entry): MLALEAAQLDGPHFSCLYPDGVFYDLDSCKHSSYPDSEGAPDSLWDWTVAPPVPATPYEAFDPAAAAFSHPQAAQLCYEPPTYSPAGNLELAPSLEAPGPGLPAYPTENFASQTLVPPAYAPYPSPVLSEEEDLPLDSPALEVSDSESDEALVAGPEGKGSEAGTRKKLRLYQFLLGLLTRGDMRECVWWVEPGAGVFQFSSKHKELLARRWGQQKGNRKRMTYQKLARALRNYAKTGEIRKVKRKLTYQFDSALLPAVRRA
ETV1, sequence (P50549 whole entry): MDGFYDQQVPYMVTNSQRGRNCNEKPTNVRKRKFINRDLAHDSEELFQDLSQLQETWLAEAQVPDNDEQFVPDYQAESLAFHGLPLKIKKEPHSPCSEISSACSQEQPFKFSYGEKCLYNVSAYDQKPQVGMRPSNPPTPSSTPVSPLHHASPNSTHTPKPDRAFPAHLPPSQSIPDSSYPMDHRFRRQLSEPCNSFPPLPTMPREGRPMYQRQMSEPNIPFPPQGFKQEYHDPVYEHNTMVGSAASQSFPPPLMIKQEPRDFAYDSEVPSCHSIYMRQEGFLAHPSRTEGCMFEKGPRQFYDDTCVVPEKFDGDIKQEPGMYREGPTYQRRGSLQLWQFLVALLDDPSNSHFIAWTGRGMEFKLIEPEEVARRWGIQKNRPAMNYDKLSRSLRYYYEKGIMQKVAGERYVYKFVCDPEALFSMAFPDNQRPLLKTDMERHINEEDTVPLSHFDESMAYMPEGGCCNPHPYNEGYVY
ETV5, sequence (P41161 whole entry): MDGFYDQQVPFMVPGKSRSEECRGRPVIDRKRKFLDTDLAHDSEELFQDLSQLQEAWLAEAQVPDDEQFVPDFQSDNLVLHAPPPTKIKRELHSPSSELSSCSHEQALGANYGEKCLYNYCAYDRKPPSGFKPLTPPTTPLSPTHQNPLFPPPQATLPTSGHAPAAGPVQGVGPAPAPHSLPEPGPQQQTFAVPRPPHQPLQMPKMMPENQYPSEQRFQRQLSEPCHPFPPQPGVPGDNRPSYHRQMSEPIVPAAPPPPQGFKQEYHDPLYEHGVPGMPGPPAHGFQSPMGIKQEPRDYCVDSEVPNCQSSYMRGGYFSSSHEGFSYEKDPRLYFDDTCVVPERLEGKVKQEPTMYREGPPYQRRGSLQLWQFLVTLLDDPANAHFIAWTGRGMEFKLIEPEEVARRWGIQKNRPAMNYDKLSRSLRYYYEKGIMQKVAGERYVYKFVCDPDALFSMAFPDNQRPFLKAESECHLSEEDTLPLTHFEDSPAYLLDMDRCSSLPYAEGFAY

TTGCGT: the binding signal with FLI1 is 1.05 fold enrichment (6-mer frequency, TF over GST control); with ELK1, 1.14 fold enrichment (6-mer frequency, TF over GST control); in the assay with GABPA, 1.12 fold enrichment (6-mer frequency, TF over GST control); with ERG it was 1.03 fold enrichment (6-mer frequency, TF over GST control); in the assay with ELF1, 1.11 fold enrichment (6-mer frequency, TF over GST control); in the assay with EHF, 1.01 fold enrichment (6-mer frequency, TF over GST control). Besides, the binding signal is 1.11 fold enrichment (6-mer frequency, TF over GST control) in the assay with SPI1; 1.11 fold enrichment (6-mer frequency, TF over GST control) with SPIB; 1.13 fold enrichment (6-mer frequency, TF over GST control) with ELK3; 1.1 fold enrichment (6-mer frequency, TF over GST control) in the assay with ETV5; 1.1 fold enrichment (6-mer frequency, TF over GST control) in the assay with SPIC; 1.08 fold enrichment (6-mer frequency, TF over GST control) with ELF4. Besides, the binding signal with ELK4 was 1.12 fold enrichment (6-mer frequency, TF over GST control); in the assay with ETV2, 1.33 fold enrichment (6-mer frequency, TF over GST control); with ELF3 it was 1.16 fold enrichment (6-mer frequency, TF over GST control); in the assay with ETV1, 1.12 fold enrichment (6-mer frequency, TF over GST control).

As to TGACGC, the binding signal with FLI1 was 1.1 fold enrichment (6-mer frequency, TF over GST control); with ELK1, 1.22 fold enrichment (6-mer frequency, TF over GST control); in the assay with GABPA it was 1.15 fold enrichment (6-mer frequency, TF over GST control); with ERG it was 1.13 fold enrichment (6-mer frequency, TF over GST control); in the assay with ELF1 it was 1.3 fold enrichment (6-mer frequency, TF over GST control); with EHF it was 1.21 fold enrichment (6-mer frequency, TF over GST control). Also, the binding signal with SPI1 is 1.15 fold enrichment (6-mer frequency, TF over GST control); with SPIB it was 1.24 fold enrichment (6-mer frequency, TF over GST control); in the assay with ELK3, 1.1 fold enrichment (6-mer frequency, TF over GST control); in the assay with FEV it was 1.13 fold enrichment (6-mer frequency, TF over GST control); with ETV5 it was 1.28 fold enrichment (6-mer frequency, TF over GST control); with SPIC, 1.18 fold enrichment (6-mer frequency, TF over GST control). The binding signal in the assay with ELF4 is 1.37 fold enrichment (6-mer frequency, TF over GST control); with ELK4, 1.3 fold enrichment (6-mer frequency, TF over GST control); with ETV2, 1.18 fold enrichment (6-mer frequency, TF over GST control); with ELF3, 1.11 fold enrichment (6-mer frequency, TF over GST control); with ETV1 it was 1.07 fold enrichment (6-mer frequency, TF over GST control).
